Measured values from the antibiotic and cytotoxicity screens of Wong et al. (2023).
In all, about 39,000 compounds went through this assay and about 3,300 (8.5%) were called active. Shown is part of a subset that was picked to be rich in actives.

These molecules were tested on HepG2 (assay: cytotoxicity call (relative viability < 0.9)). Settings: 10 µM.

Question: Which cytotoxicity call does the source give for Cc1noc(C)c1S(=O)(=O)N(C)C[C@H]1Oc2ccc(NS(C)(=O)=O)cc2C(=O)N([C@H](C)CO)C[C@H]1C here?
Answer: inactive

Question: For O=C(C[C@H]1CC[C@H]2[C@@H](COC[C@@H](O)CN2S(=O)(=O)c2ccc(F)cc2)O1)NCCN1CCCCC1, which cytotoxicity call is on record?
Answer: inactive

Question: For O=C1C=CC(=O)N1c1ccc(O)cc1, which cytotoxicity call is on record?
Answer: active

Question: COc1ccc(CN(C)C[C@@H]2Oc3ccc(NC(=O)Nc4cccc5ccccc45)cc3C(=O)N([C@H](C)CO)C[C@H]2C)cc1 was tested. Which cytotoxicity call did it give?
Answer: inactive

Question: With N#CCSc1n[nH]c(=O)[nH]c1=O as the molecule, how does the cytotoxicity call read?
Answer: inactive

Question: How did the cytotoxicity call turn out when CN1C(=O)c2cc(NC(=O)Nc3ccccc3F)ccc2OC[C@H]2O[C@@H](CC(=O)Nc3cccc(Cl)c3)CC[C@@H]21 was run?
Answer: active

Question: How did the cytotoxicity call turn out when C[C@@H]1CN([C@@H](C)CO)C(=O)Cc2cc(NC(=O)Nc3ccc(C(F)(F)F)cc3)ccc2O[C@H]1CN(C)Cc1ccc(Oc2ccccc2)cc1 was run?
Answer: inactive

Question: For Cc1ccc(S(=O)(=O)Nc2cccc3c2O[C@H](CN(C)S(=O)(=O)c2ccccc2)[C@@H](C)CN([C@H](C)CO)C3=O)cc1, which cytotoxicity call is on record?
Answer: inactive

Question: Which cytotoxicity call does the source give for C=C(C)CNc1nc(-c2ccccc2)c(-c2ccccc2)s1 here?
Answer: inactive

Question: With COCC(=O)N(C)C[C@H]1Oc2cc(C#Cc3ccccc3)ccc2S(=O)(=O)N([C@@H](C)CO)C[C@@H]1C as the molecule, how does the cytotoxicity call read?
Answer: inactive

Question: For C[C@H]1CN([C@@H](C)CO)C(=O)c2cc(NC(=O)CCCCCC(=O)Nc3ccccc3N)ccc2O[C@@H]1CN(C)C(=O)Nc1cccc2ccccc12, which cytotoxicity call is on record?
Answer: inactive

Question: Which cytotoxicity call does the source give for Cc1ccc(S(=O)(=O)N(C)C[C@H]2OCCCC[C@@H](C)Oc3ccc(NC(=O)C4CCCCC4)cc3C(=O)N([C@H](C)CO)C[C@H]2C)cc1 here?
Answer: inactive

Question: For C[C@H](CO)N1C[C@H](C)[C@@H](CN(C)S(=O)(=O)c2ccccc2)OCCCC[C@H](C)Oc2ccc(NC(=O)Nc3ccc(C(F)(F)F)cc3)cc2C1=O, which cytotoxicity call is on record?
Answer: inactive

Question: How did the cytotoxicity call turn out when CCC=CCC=CCC=CCC=CCC=CCCCC(=O)OCC [OMEGA-3-ACID ESTERS (EPA shown) ] was run?
Answer: inactive

Question: Which cytotoxicity call does the source give for CN(C)C(=O)C[C@@H]1C=C[C@H](NC(=O)C2CC2)[C@@H](CO)O1 here?
Answer: inactive

Question: With C[C@@H]1CN([C@@H](C)CO)C(=O)Cc2cc(NC(=O)Nc3cccc4ccccc34)ccc2O[C@H]1CN(C)C(=O)Nc1ccc2c(c1)OCO2 as the molecule, how does the cytotoxicity call read?
Answer: inactive

Question: For COc1ccc(S(=O)(=O)Nc2ccc3c(c2)CC(=O)N([C@H](C)CO)C[C@@H](C)[C@H](CN(C)Cc2ccc(Cl)c(Cl)c2)O3)cc1, which cytotoxicity call is on record?
Answer: active

Question: How did the cytotoxicity call turn out when COc1ccc(NC(=O)N(C)C[C@@H]2Oc3ncc(C#C[C@H](C)O)cc3C(=O)N([C@@H](C)CO)C[C@H]2C)cc1 was run?
Answer: inactive

Question: Which cytotoxicity call does the source give for C[C@@H]1CN([C@@H](C)CO)C(=O)c2cccc(NC(=O)C3CCCCC3)c2O[C@@H]1CN(C)C(=O)Nc1cccc2ccccc12 here?
Answer: inactive

Question: With C[C@@H]1CN([C@H](C)CO)C(=O)c2cccc(NC(=O)Nc3cccc4ccccc34)c2O[C@@H]1CN(C)S(=O)(=O)c1ccc(Cl)cc1 as the molecule, how does the cytotoxicity call read?
Answer: inactive

Question: O=C(O)c1oc2ccccc2c1CSc1ccc(Cl)cc1 was tested. Which cytotoxicity call did it give?
Answer: inactive

Question: CCCOc1c(-c2ccc3ccccc3n2)cnc2ccccc12 was tested. Which cytotoxicity call did it give?
Answer: active

Question: COCCOC(=O)N1C(=O)[C@@]2(c3cc(C#CCNC(N)=O)ccc31)[C@H](C(=O)N1CCCCCCC1)[C@H]1C(=O)O[C@H](c3ccccc3)[C@H](c3ccccc3)N1[C@@H]2c1ccccc1OCCO was tested. Which cytotoxicity call did it give?
Answer: inactive

Question: With CC(C)NC(=O)N(C)C[C@H]1Oc2ccc(NC(=O)C3CCCCC3)cc2CC(=O)N([C@H](C)CO)C[C@@H]1C as the molecule, how does the cytotoxicity call read?
Answer: active

Question: Which cytotoxicity call does the source give for COc1cccc(CN(C)C[C@@H]2OCc3ccccc3-c3c(n(C)c4ccccc34)C(=O)N([C@H](C)CO)C[C@@H]2C)c1 here?
Answer: inactive

Question: Which cytotoxicity call does the source give for C[C@@H]1CN([C@H](C)CO)C(=O)c2cc(NC(=O)Nc3ccc(C(F)(F)F)cc3)ccc2O[C@@H](C)CCCCO[C@@H]1CN(C)Cc1ccccc1 here?
Answer: active

Question: With C[C@@H]1CN([C@H](C)CO)C(=O)c2cccc(NC(=O)Nc3ccc(C(F)(F)F)cc3)c2O[C@H]1CN(C)C(=O)NC1CCCCC1 as the molecule, how does the cytotoxicity call read?
Answer: active

Question: For C[C@@H]1CCCCO[C@@H](CN(C)C(=O)NC2CCCCC2)[C@@H](C)CN([C@H](C)CO)C(=O)c2cc(NC(=O)NC3CCCCC3)ccc2O1, which cytotoxicity call is on record?
Answer: inactive

Question: For C[C@@H]1CN([C@@H](C)CO)C(=O)Cc2cc(NC(=O)Cn3cnnn3)ccc2O[C@@H]1CN(C)Cc1ccc(Oc2ccccc2)cc1, which cytotoxicity call is on record?
Answer: inactive

Question: With Cc1ccc(S(=O)(=O)Nc2ccc3c(c2)C(=O)N([C@H](C)CO)C[C@H](C)[C@@H](CN(C)CC2CCCCC2)OCCCC[C@H](C)O3)cc1 as the molecule, how does the cytotoxicity call read?
Answer: inactive

Question: Which cytotoxicity call does the source give for O=C1/C(=C/c2cccs2)CCC/C1=C\c1cccs1 here?
Answer: inactive

Question: Which cytotoxicity call does the source give for COc1ccccc1S(=O)(=O)N(C)C[C@H]1OCc2cn(nn2)CCCC(=O)N([C@H](C)CO)C[C@@H]1C here?
Answer: inactive

Question: How did the cytotoxicity call turn out when CCS(=O)(=O)N1C[C@]2(CCN(CC2)S(=O)(=O)c2cn(cn2)C)c2c(n(c3cc(ccc23)OC)C)[C@H]1CO was run?
Answer: inactive

Question: With C[C@@H]1CCCCO[C@@H](CN(C)S(=O)(=O)c2ccc(Cl)cc2)[C@@H](C)CN([C@@H](C)CO)C(=O)c2cc(NC(=O)C3CCCCC3)ccc2O1 as the molecule, how does the cytotoxicity call read?
Answer: inactive

Question: How did the cytotoxicity call turn out when CC(C)(C)C(=O)Nc1c[nH]c(=O)[nH]c1=O was run?
Answer: inactive
